# Results as given in PubChem BioAssay (NCATS).
# Inconclusive results are not listed. A call without a number means that no potency is given here. Active and inactive are the calls of the source. Unless noted, the call rests on the fitted dose curve; in most records, active means well fitted curve in the direction sought with a large enough effect; inconclusive means small, poorly fitted or top-dose-only effect, or another doubt; inactive means no such curve, though single readings can be large; an effect the other way counts as inactive or inconclusive.
# Legend:
# [1] = qHTS assay to identify small molecule inhibitors of chordoma cells - UCH-2 (AID 1259356); further: series mostly up to about 46 µM
# [2] = P-glycoprotein substrates identified in KB-8-5-11 adenocarcinoma cell line, qHTS therapeutic library screen (AID 1346987); details: outcome: dose series up to 44.5 µM unless noted; further: nearly all actives have a fitted effect of over 65% in size; further: potency means the concentration at half of the fitted maximal effect
# Procedure, shortened: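 P-gp-mediated resistance screen: KB-8-5-11 cells treated 72 h with compounds in dose-response. CellTiter-Glo viability.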
# [3] = biological target: Atrial natriuretic peptide receptor 1 (Homo sapiens) (UniProt P16066); assay: Natriuretic polypeptide receptor (hNpr1) antagonism - Pilot CMLD screen (AID 1347052; calls by dose curve;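 further: HEK293 cells with hNpr1 stimulated by hNppA peptide at 0.1 nM; cGMP level read as GloSensor luciferase luminescence after agonist stimulation; series mostly up to about 9.2 µM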)
# Description: In order to identify small molecular compounds that inhibit the hNpr1 receptor we developed a high-throughput assay to measure inhibition of the guanylate cyclase activity of the receptor. cGMP production was measured using a circular permutated Firefly luciferase (FLuc) enzyme functionally linked to the cGMP binding domain of human phosphodiesterase 5 (GloSensor technology pGS-40F, (Fan, F. et al. 2008). The cGMP-sensor was expressed in human embryonic kidney 293 (HEK-293) cells and FLuc activity was measured after stimulation with hNrp agonist peptide. hNrp agonists activates the receptor's associated guanylyl cyclase (GC) domain producing cGMP which then binds to the GloSensor resulting in FLuc activation, the enzymatic activity of which can be measured as bioluminescence with addition of luciferin substrate.
# This assay was initially piloted by testing with a small library of specialty compounds.
# PROTOCOL TABLES (as described by Inglese J, Shamu CE and Guy RK. 2007)
# SEQUENCE No. (e.g., 1, 2, 3, etc.); […] (e.g., Cells, Incubation, Reagent, etc.); VALUE and DESCRIPTION.
# 1. Cells. […]
# 7. […] GloSensor baseline pre-read luminescence measured using CCD-based camera (Viewlux). […]
# 10. […] GloSensor post-hNppA luminescence measured using CCD-based camera (Viewlux). […]
# 1. […] Cells counted with Invitrogen Countess (30,000,000 - 50,000,000 cells/flask). […]
# [4] = NS1 protein of Zika virus - qHTS assay to identify small molecule inhibitors in human HEK 293 cells (AID 1347053); further: series mostly up to about 46 µM; nearly all actives have a fitted effect of over 55% in size
# Procedure, shortened: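 Following 20 h seeding, HEK 293 cells took compound, then 1 h later ZIKV MR766 (MOI = 0.5). Incubation ran 24 h at 37 C before TR-FRET detection of NS1; a drop in signal indicates inhibition.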
# [5] = qHTS of pediatric cancer cell lines to identify multiple opportunities for drug repurposing: Primary screen for TC32 cells (AID 1347089); further: nearly all actives have a fitted effect of over 60% in size
# Procedure, shortened: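 A viability screen of TC32 cells was run over 48 h, with primary MIPE doses spanning 0.78 nM–46 µM and NPC doses 0.59 nM–46 µM. ATP luminescence (CellTiter-Glo) served as the read-out.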
# [6] = qHTS of pediatric cancer cell lines to identify multiple opportunities for drug repurposing: Primary screen for SJ-GBM2 cells (AID 1347091)
# Procedure, shortened: (§1)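 Eight- or eleven-point concentration series, 48 h treatment at 37 degrees C in growth media; readout CellTiter-Glo luminescence. Potency and efficacy were taken from the concentration-response curves.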
# [7] = qHTS of pediatric cancer cell lines to identify multiple opportunities for drug repurposing: Primary screen for A673 cells (AID 1347092); further: nearly all actives have a fitted effect of over 45% in size; further: potency means the concentration at half of the fitted maximal effect
# Procedure, shortened: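 Titration-based qHTS on A673 cells: MIPE compounds spanned 11 points (0.78 nM to 46 µM final), NPC compounds 8 points (0.59 nM to 46 µM final). Viability after 48 h was measured by ATP luminescence.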
# [8] = qHTS of pediatric cancer cell lines to identify multiple opportunities for drug repurposing: Primary screen for BT-37 cells (AID 1347094); further: series mostly up to about 57 µM
# Procedure, shortened: (§2)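 Quantitative HTS format: each compound titrated (MIPE 11 points from 0.78 nM, NPC 8 points from 0.59 nM) onto cells plated 5 hours earlier. After 48 h at 37 degrees C, CellTiter-Glo luminescence was recorded.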
# [9] = qHTS of pediatric cancer cell lines to identify multiple opportunities for drug repurposing: Primary screen for U-2 OS cells (AID 1347096); further: nearly all actives have a fitted effect of over 50% in size
# Procedure, shortened: (§3)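 Cells (500-1,000/well) in growth media were settled 5 h at 37 degrees C, then given compounds for 48 h. Viability was read as CellTiter-Glo luminescence. Primary runs used MIPE at 11 points (0.78 nM-46 µM) and NPC at 8 points (0.59 nM-46 µM); follow-ups used 11 points.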
# [10] = qHTS of pediatric cancer cell lines to identify multiple opportunities for drug repurposing: Primary screen for SK-N-SH cells (AID 1347098);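 further: DMSO served as neutral control and bortezomib at 2.3 µM as positive control; nearly all actives have a fitted effect of over 65% in size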
# Procedure, shortened: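 Cells (500-1,000/well) rested 5 h, then received compounds for 48 h; metabolically active cells were measured by CellTiter-Glo luminescence. Final concentrations spanned up to 46 µM (MIPE, 11-point) or 0.59 nM-46 µM (NPC, 8-point) in primary screens, 11-point in follow-ups.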
# [11] = qHTS of pediatric cancer cell lines to identify multiple opportunities for drug repurposing: Primary screen for DAOY cells (AID 1347090); further: series mostly up to about 46 µM; nearly all actives have a fitted effect of over 55% in size
# Procedure, shortened: as §1
# [12] = qHTS of pediatric cancer cell lines to identify multiple opportunities for drug repurposing: Primary screen for SK-N-MC cells (AID 1347093); further: series mostly up to about 46 µM
# Procedure, shortened: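 Metabolically active cells were quantified by ATP-dependent luminescence (CellTiter-Glo, 15 min at room temperature) following 48 h treatment. Cells had been plated at 500-1,000 per well and settled for 5 h beforehand.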
# [13] = qHTS of pediatric cancer cell lines to identify multiple opportunities for drug repurposing: Primary screen for NB-EBc1 cells (AID 1347095)
# Procedure, shortened: as §2
# [14] = qHTS of pediatric cancer cell lines to identify multiple opportunities for drug repurposing: Primary screen for NB1643 cells (AID 1347099); further: nearly all actives have a fitted effect of over 50% in size
# Procedure, shortened: as §2
# [15] = qHTS of pediatric cancer cell lines to identify multiple opportunities for drug repurposing: Primary screen for LAN-5 cells (AID 1347100)
# Procedure, shortened: as §3
# Atrial natriuretic peptide receptor 1 (Homo sapiens), sequence (P16066 whole entry, looked up, the tested form may be a part): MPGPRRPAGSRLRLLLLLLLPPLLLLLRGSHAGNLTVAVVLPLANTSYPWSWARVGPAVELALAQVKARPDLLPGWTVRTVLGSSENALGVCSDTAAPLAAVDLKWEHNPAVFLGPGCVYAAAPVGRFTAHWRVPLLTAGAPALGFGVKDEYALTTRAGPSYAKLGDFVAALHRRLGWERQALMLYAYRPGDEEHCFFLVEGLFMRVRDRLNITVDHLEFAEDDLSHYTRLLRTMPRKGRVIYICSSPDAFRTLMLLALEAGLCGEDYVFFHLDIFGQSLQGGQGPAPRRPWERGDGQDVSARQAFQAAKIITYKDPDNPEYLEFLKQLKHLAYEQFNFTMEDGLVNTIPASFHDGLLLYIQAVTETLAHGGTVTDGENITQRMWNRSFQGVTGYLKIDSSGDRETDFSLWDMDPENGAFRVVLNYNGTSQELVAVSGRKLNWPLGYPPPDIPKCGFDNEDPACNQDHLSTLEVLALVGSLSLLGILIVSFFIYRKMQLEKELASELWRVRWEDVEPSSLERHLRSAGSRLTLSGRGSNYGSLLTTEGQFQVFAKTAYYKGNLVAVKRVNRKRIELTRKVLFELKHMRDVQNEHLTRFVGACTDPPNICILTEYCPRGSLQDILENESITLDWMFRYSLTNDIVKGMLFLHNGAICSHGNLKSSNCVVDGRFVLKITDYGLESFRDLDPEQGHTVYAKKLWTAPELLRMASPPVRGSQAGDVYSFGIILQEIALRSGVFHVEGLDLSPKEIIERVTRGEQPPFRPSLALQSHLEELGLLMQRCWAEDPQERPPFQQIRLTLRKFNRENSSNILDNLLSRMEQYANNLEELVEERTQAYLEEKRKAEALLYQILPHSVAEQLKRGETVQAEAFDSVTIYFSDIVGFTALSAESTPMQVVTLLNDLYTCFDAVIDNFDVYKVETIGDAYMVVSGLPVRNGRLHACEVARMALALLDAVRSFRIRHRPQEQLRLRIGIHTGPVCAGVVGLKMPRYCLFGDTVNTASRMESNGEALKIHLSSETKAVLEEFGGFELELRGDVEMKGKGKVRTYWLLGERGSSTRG
structure (smiles),measurement,setting,value
O=C(CO)[C@@H](O)[C@H](O)[C@@H](O)C(=O)O,Potency,[1],inactive
same,Potency,[2],inactive
C=CC(=O)O,Potency,[1],inactive
same,Potency,[2],inactive
CCCC(=O)Nc1c(I)cc(I)c(CC(CC)C(=O)O)c1I (stereo unspecified),Potency,[1],inactive
same,Potency,[2],inactive
NC[C@H]1O[C@H](O[C@H]2[C@H](O)[C@@H](O[C@H]3O[C@H](CO)[C@@H](O)[C@H](N)[C@H]3O)[C@H](N)C[C@@H]2N)[C@H](N)C[C@@H]1O,Potency,[1],inactive
same,Potency,[2],inactive
C=CC1=C(C(=O)O)N2C(=O)[C@@H](NC(=O)/C(=N\O)c3csc(N)n3)[C@H]2SC1 (stereo in doubt),Potency,[1],inactive
same,Potency,[2],inactive
CCCCCCCCCc1ccc(OCCOCCO)cc1,Potency,[1],inactive
same,Potency,[2],4.61 µM (active)
CCN(CC)C(=S)S,Potency,[1],inactive
same,Potency,[2],inactive
CCc1ccc(S(=O)(=O)O)cc1,Potency,[1],inactive
same,Potency,[2],inactive
CNC(=O)OCc1cccc(COC(=O)NC)n1,Potency,[1],inactive
same,Potency,[2],inactive
[O]=[Bi][O]C(=O)[O][Bi]=[O],Potency,[1],inactive
same,Potency,[2],inactive
CC(C)(C)c1ccc2c(S(=O)(=O)O)c(C(C)(C)C)ccc2c1,Potency,[1],inactive
same,Potency,[2],inactive
CC1(C)C(\C=C/C=C\C=C/C=C2/N(CCCCS(=O)(=O)O)c3ccc4ccccc4c3C2(C)C)=[N+](CCCCS(=O)(=O)[O-])c2ccc3ccccc3c21,Potency,[1],inactive
same,Potency,[2],inactive
O=C1CC[C@@H](C(=O)N[C@H]2C[C@@H]2c2ccccc2)N1,Potency,[1],inactive
same,Potency,[2],inactive
CCOC(=O)c1cc(-c2ccccc2)nc2ccc(C)cc12,Potency,[1],inactive
same,Potency,[2],inactive
CCCCCCCCCCCCCCCC(=O)OC[C@@H](O)[C@H]1OC[C@H](O)[C@H]1O,Potency,[1],inactive
same,Potency,[2],inactive
NCCN,Potency,[1],inactive
same,Potency,[2],inactive
CC(C)OC(=O)Nc1ccc2nc(-c3cscn3)[nH]c2c1,Potency,[1],inactive
same,Potency,[2],4.61 µM (active)
O=C(CCCN1CCN2CCCC2C1)c1ccc(F)cc1 (stereo unspecified),Potency,[1],inactive
same,Potency,[2],inactive
CC(=O)OCC1=C(C(=O)O)N2C(=O)[C@@H](NC(=O)Cc3ccccc3)[C@H]2SC1,Potency,[1],inactive
same,Potency,[2],inactive
CCc1cn([C@H]2C[C@H](O)[C@@H](CO)O2)c(=O)[nH]c1=O,Potency,[1],inactive
same,Potency,[2],inactive
CC(C)=CCC/C(C)=C/CC/C(C)=C/CC/C=C(\C)CC/C=C(\C)CCC=C(C)C,Potency,[1],inactive
same,Potency,[2],inactive
CCN1C(=O)NC(c2ccccc2)C1=O (stereo unspecified),Potency,[1],inactive
same,Potency,[2],inactive
CN1CCc2c(c3ccccc3n2Cc2ccccc2)C1,Potency,[1],inactive
same,Potency,[2],inactive
CO[C@H]1C[C@H](O[C@@H]2/C(C)=C/C[C@@H]3C[C@@H](C[C@]4(CC[C@H](C)[C@@H](C5CCCCC5)O4)O3)OC(=O)[C@@H]3C=C(C)/C(=N/O)[C@H]4OC/C(=C\C=C\[C@@H]2C)[C@]43O)O[C@@H](C)[C@@H]1O,Potency,[1],inactive
same,Potency,[2],inactive
CC(=O)Oc1cc(C(F)(F)F)ccc1C(=O)O,Potency,[1],inactive
same,Potency,[2],inactive
Cc1c(O)c(=O)ccn1C,Potency,[1],inactive
same,Potency,[2],inactive
same,outcome,[3],inactive
C[C@H]1[C@@H](OC(=O)CCC(=O)O)O[C@@H]2OC3(C)CC[C@H]4[C@H](C)CC[C@@H]1[C@@]24OO3,Potency,[1],inactive
same,Potency,[2],4.61 µM (active)
CCCCCCCCCC(=O)NO,Potency,[1],inactive
same,Potency,[2],inactive
CCCCCCCCCCCC(=O)OCC(O)CO (stereo unspecified),Potency,[1],inactive
same,Potency,[2],inactive
CC(=O)Oc1cccc2c1C(=O)c1c(OC(C)=O)cc(C(=O)O)cc1C2=O,Potency,[1],inactive
same,Potency,[2],inactive
same,outcome,[4],inactive
same,outcome,[5],inactive
same,outcome,[6],inactive
same,Potency,[7],21.1 µM (active)
same,Potency,[8],inactive
same,outcome,[9],inactive
same,outcome,[10],inactive
O=C(O)CCC/C=C\C[C@@H]1[C@@H](/C=C/[C@@H](O)COc2cccc(C(F)(F)F)c2)[C@H](O)C[C@@H]1O,Potency,[1],inactive
same,Potency,[2],inactive
COc1ccc2nc(NC(=O)Nc3ccccc3)sc2c1,Potency,[1],inactive
same,outcome,[4],inactive
same,outcome,[5],inactive
same,outcome,[11],inactive
same,outcome,[6],inactive
same,Potency,[7],inactive
same,Potency,[12],inactive
same,Potency,[8],inactive
same,outcome,[13],inactive
same,outcome,[9],inactive
same,outcome,[10],inactive
same,outcome,[14],inactive
same,outcome,[15],inactive
COc1cc(S(C)=O)ccc1-c1nc2ncccc2[nH]1 (stereo unspecified),Potency,[1],inactive
same,Potency,[2],inactive
C[C@@H]1O[C@@H]1P(=O)(O)O,Potency,[1],inactive
same,Potency,[2],inactive
CN(CCO)CC(O)Cn1cnc2c1c(=O)n(C)c(=O)n2C (stereo unspecified) (tested in a mixture with another compound),Potency,[1],inactive
same,Potency,[2],inactive
CNC(C)CCC=C(C)C (stereo unspecified),Potency,[1],inactive
same,Potency,[2],inactive
